# Sampled rows, rich in hits. Any-hit rate of the full collection: about 6.6%.
# RGS4 inh – Inhibitors of Regulator of G Protein Signaling (RGS) 4: qHTS | Regulator of G-protein signaling 4 (Homo sapiens), P49798 | Transcreener GDP fluorescence polarization, RGS4-accelerated GTP hydrolysis | Potency, µM (series often up to 114 µM), without a hit: top-dose activity change, negative = inhibition, most hits filed as inhibitors | 390,000 compounds, 0.039% hits; note: % is set by controls: 0 for no effect and ±100 for the full control effect; nearly all actives have a fitted effect of over 75% in size
#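 MLSMR compounds (23 nl, pin-transferred) preincubated 10 min at room temperature with a 500nM (2x) first reagent, then RGS4 at 900nM (2x) plus Transcreener GDP mix added; fluorescence polarization (620/688 nm) read before and after 90 min at 30 °C.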
# SW480 rereplic – A quantitative high throughput screen for small molecules that induce DNA re-replication in SW480 colon adenocarcinoma cells. SW480 DNA re-replication, Hoechst DNA content imaging, 48 h. Potency, µM (series often up to 46.1 µM), inactives show at the highest dose re-replication activation, actives largely listed as activators. 340,000 compounds, 1.8% hits. AID 624297, 2012; note: % of control where 0% means no effect; nearly all actives have a fitted effect of over 55% in size
#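 Treated cells incubate 48 hr (37 C, 5% CO2), are stained 40 min with Hoechst, and nuclear fluorescence is enumerated; a rise in nuclei with high DNA signal marks re-replication.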
# PTAP TSG101 blk – qHTS Assay for Iinhibitors of HIV-1 Budding by Blocking the Interaction of PTAP/TSG101; Tumor susceptibility gene 101 protein (Homo sapiens), Q99816; Fluorescence polarization, FITC-PTAP peptide / Tsg101 binding; Potency, µM (highest dose often 115 µM), for the others: at the top dose activity change, negative = inhibition, hits mostly inhibitors; 340,000 tested, under 10 active; active = well fitted inhibition curve with a large enough effect in the main read-out, with a control signal flat, not every such curve was filed as active; inconclusive = small, poorly fitted or top-dose-only effect, or effect the other way, or a change in a side signal; inactive = no such curve, though single readings can be large or run the other way; note: % of control where 0% means no effect
# Target sequence (Q99816 whole entry, looked up): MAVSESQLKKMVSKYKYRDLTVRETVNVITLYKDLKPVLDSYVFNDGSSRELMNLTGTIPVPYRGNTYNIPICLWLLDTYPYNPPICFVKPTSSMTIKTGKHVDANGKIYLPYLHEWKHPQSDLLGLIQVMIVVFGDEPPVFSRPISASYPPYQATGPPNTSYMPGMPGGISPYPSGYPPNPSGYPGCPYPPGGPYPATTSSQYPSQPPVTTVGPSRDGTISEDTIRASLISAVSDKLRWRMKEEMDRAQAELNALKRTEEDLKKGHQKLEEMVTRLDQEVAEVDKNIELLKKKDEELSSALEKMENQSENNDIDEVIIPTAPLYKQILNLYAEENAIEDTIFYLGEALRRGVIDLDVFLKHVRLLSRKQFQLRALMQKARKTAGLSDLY
#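 Compounds were pin-transferred onto Tsg101 binding domain (10 uM final) in HEPES pH 7.5 buffer, then FITC-PTAP peptide was added at 50 nM final. After 20 min at RT, polarization reported peptide displacement across a qHTS concentration series.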
# MCF10A rereplic – A quantitative high throughput screen for small molecules that induce DNA re-replication in MCF 10a normal breast cells. MCF 10A DNA re-replication, Hoechst nuclear intensity, 48 h. Potency, µM (top dose mostly 46.1 µM), without a hit: at the top dose activity, positive = re-replication, hits mostly activators. 350,000 compounds, 2.9% hits; note: % of control where 0% means no effect; nearly all actives have a fitted effect of over 50% in size
# KB-3-1 tox – qHTS assay for MDR1-selective chemotherapeutics: Primary screen using the parental adenocarcinoma cell KB-3-1 | KB-3-1 viability, CellTiter-Glo ATP luminescence, 72 h | Potency, µM (doses to about 46.1 µM), actives largely listed as cytotoxic | 400,000 compounds, 1.4% hits; note: % is set by controls: 0 for no effect and ±100 for the full control effect; nearly all actives have a fitted effect of over 60% in size
#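 Screening of KB-3-1 cells (DMEM, 10% FBS, phenol-red free) ran from lowest to highest compound concentration; after 72 h at 37 °C viability was read luminescently and curves fitted.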
# KB-V1 MDR tox – qHTS assay for MDR1-selective chemotherapeutics: Primary screen using the drug-selected MDR subline cells KB-V1; 400,000 compounds, 3.4% hits; AID 1347076, 2019; Potency, µM (doses to about 46.1 µM), hits mostly cytotoxic; KB-V1 MDR cells viability, CellTiter-Glo, 72 h; note: % is set by controls: 0 for no effect and ±100 for the full control effect; nearly all actives have a fitted effect of over 60% in size
#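 Compound-treated KB-V1 multidrug-resistant cells, 72 h, 37 degrees C; viability by CellTiter-Glo. Fitted qHTS curves give the values.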
# An asterisk follows results filed as active; i = inactive; u = inconclusive; x = not tested or not shown; [ ] = another dose, or the depositor's remark. Unless noted, calls come from the whole dose curve; as a rule, active = well fitted curve in the direction sought with a large enough effect; inconclusive = small, poorly fitted or top-dose-only effect, or another doubt; inactive = no such curve, though single readings can be large; an effect the other way counts as inactive or inconclusive. Potency is the fitted concentration of half-maximal effect.
SMILES,RGS4 inh,SW480 rereplic,PTAP TSG101 blk,MCF10A rereplic,KB-3-1 tox,KB-V1 MDR tox
COc1ccc2oc(=O)c(-c3csc(Nc4cccc(O)c4)n3)cc2c1,u,u,0%,23µM*,i,u
CCc1ccc(/C=N/n2c(C)cc(C)c(C#N)c2=O)cc1,8%,-52%,0%,16%,i,9.2µM*
OCCN1CCN(Cc2cc(Cl)c3cccnc3c2O)CC1,11%,3.3µM*,0%,u,u,5.8µM*
CCN(CC)c1ccc(N=Cc2cc(Br)ccc2O)cc1,-103%[11.4 µM],10µM*,-5%,u,u,i
Cc1ccc(C)c(N2CCN(c3cc(C)nc4c(-c5ccc(Cl)cc5)c(C)nn34)CC2)c1,8%,x,x,x,x,x
Cc1ccc(Cn2nnnc2CN2CCC(NC(=O)c3ccc(Br)cc3)CC2)cc1,-6%,-3%,-7%,3%,i,18µM*
N=c1nc(N)nc2n1NC(c1ccc(F)cc1)=CS2,-38%,-1%,-1%,u,i,1.3µM*
FC(F)(F)C(F)(F)C(F)(F)C(F)(F)C(F)(F)F,x,-4%,x,-7%,x,x
CC(=O)Nc1ccn(C2OC(C(COC(C)=O)NC(=O)C(COCc3ccccc3)NC(=O)OC(C)(C)C)C(OC(C)=O)C2OC(C)=O)c(=O)n1 (centres undefined),24%,x,x,x,x,x
C(=C\c1c[nH]c2ccccc12)/c1ccc2ccccc2n1,x,x,x,x,i,i
CN(C)C(=O)CSc1nnc(-c2ccco2)n1-c1ccccc1,-19%,-2%,1%,5%,i,i
CCOc1ccc2c(c1)C(C)=CC(C)(C)N2S(=O)(=O)c1ccc(F)cc1,-25%,u,-4%,u,7.3µM*,u
CC1=NN(C(N)=S)C(=O)C1N=Nc1ccc(Br)cc1 (centres undefined),-2%,-3%,-3%,13%,u,u
CCc1ccccc1NC(=O)Cn1nc(C)c2nn(-c3ccc(Cl)cc3)c(C)c2c1=O,-28%,x,x,x,x,x
O=C(O)c1ccc(Cl)c(S(=O)(=O)N(Cc2ccccc2)c2ccccc2)c1,11%,1%,-1%,9%,i,i
CC(=O)NC(Cc1ccccc1)C(=O)N1CCN(C(=O)c2ccco2)CC1 (centres undefined),13%,-3%,-1%,0%,i,i
COc1ccc(-c2nc3ccc(C)cn3c2Cc2ccsc2)cc1OC,x,x,x,x,i,23µM*
Cc1ccc(NC(=O)CSc2ncc3c(n2)-c2ccccc2N(C)S3(=O)=O)c(Cl)c1,9%,x,x,x,x,x
COc1ccc(C2=CCN3CCCCC3C2)c(-c2ccc(OC)c(OC)c2)c1 (centres undefined),-6%,2%,2%,8.2µM*,u,u
Cc1nn(-c2ccccc2)c(Cl)c1CN(C(=O)CCl)c1cccc2ccccc12,-9%,u,11%,u,18µM*,u
Cc1ccc(C(=O)N(Cc2ccccc2)C(C)(C)C)cc1C,-23%,-3%,2%,23µM*,i,i
